Measurements from publication PMC7862700, “An all-to-all approach to the identification of sequence-specific readers for epigenetic DNA modifications on cytosine”.

Legend:
Assay in all cases: DAPPL (digital affinity profiling via proximity ligation, sequencing); 10 mM Tris-HCl pH 7.5, 50 mM NaCl, 1 mM DTT, 4% glycerol, room temperature, 30 min; GST-TFs on glutathione beads, 16-mer random dsDNA library, 0.1% formaldehyde crosslink after washing; high values mean tight binding
[1] = biological target: T1, FLI1 (Homo sapiens, UniProt Q01543 1-452); details: protein: recombinant; tags: N-terminal GST; dsDNA, one strand shown
T1 sequence: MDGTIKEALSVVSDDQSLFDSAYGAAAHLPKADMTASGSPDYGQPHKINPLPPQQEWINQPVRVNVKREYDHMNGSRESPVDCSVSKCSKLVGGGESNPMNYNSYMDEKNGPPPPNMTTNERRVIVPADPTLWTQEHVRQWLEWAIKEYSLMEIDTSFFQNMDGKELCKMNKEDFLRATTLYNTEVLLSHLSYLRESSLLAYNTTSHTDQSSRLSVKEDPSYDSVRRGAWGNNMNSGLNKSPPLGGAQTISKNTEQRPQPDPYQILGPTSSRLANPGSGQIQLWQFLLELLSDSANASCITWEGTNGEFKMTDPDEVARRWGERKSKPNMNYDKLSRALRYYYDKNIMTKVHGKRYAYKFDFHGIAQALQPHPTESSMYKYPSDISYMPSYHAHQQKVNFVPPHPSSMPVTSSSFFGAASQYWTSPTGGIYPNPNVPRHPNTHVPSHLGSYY
In short: (§1)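 The binding signal reported is, for every hexamer, its read frequency for a factor over its read frequency for the tag-only sample. Reads came from pools of yeast-expressed, GST-fused human transcription factors on glutathione beads, barcoded with DNA and mixed with that sample, which were incubated with 200 nmole of a random double-stranded 16-mer DNA library in Tris/NaCl/DTT/glycerol buffer at room temperature for 30 min. After washing, the pools were crosslinked with 0.1% formaldehyde, proximity-ligated with BsaI/T4 ligase for 1 h at 37 °C, PCR-amplified and sequenced on an Illumina NextSeq500.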

[2] = biological target: T2, ELK1 (Homo sapiens, UniProt P19419 1-428); details: protein: recombinant; tags: N-terminal GST; dsDNA, one strand shown
T2 sequence: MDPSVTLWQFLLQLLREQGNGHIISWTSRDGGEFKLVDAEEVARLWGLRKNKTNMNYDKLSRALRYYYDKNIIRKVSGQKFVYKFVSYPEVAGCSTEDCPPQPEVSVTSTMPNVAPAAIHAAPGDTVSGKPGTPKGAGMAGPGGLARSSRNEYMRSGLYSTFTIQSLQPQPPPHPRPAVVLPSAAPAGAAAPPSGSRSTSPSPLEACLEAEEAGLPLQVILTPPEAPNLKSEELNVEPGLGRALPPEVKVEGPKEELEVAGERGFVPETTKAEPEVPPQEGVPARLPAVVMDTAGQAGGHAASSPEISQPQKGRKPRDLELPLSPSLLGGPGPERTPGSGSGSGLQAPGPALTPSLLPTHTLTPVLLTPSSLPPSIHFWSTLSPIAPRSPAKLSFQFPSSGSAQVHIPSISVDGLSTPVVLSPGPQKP
In short: as §1

[3] = biological target: T3, GABPA (Homo sapiens, UniProt Q06546 1-454); details: protein: recombinant; tags: N-terminal GST; dsDNA, one strand shown
T3 sequence: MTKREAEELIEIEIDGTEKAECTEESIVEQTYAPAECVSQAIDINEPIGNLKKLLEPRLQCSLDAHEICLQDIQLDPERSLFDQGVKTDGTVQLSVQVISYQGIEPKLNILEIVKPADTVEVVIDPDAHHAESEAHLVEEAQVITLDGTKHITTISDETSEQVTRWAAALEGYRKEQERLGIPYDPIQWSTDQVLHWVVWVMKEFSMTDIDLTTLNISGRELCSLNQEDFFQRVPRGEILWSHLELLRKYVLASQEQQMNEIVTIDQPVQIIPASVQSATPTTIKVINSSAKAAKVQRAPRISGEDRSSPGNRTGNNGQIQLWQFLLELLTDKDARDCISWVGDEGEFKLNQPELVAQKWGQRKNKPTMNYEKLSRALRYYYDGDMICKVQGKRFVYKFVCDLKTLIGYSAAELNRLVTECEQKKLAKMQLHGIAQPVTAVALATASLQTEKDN
In short: as §1

[4] = biological target: T4, ERG (Homo sapiens, UniProt P11308 1-479); details: protein: recombinant; tags: N-terminal GST; dsDNA, one strand shown
T4 sequence: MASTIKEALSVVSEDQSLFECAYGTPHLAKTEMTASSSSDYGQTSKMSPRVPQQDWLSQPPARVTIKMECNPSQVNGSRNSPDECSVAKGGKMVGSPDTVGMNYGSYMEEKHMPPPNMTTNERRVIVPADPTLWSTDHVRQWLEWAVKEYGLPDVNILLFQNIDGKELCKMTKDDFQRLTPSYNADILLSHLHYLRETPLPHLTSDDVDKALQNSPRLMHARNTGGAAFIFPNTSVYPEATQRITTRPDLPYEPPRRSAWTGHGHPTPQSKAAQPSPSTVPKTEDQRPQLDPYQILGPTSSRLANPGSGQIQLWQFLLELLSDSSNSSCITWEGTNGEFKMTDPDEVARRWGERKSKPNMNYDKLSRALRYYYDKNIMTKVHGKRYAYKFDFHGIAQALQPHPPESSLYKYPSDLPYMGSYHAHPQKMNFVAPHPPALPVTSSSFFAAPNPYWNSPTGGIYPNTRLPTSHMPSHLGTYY
In short: as §1

[5] = biological target: ELF1 (Homo sapiens, UniProt P32519 1-619); details: protein: recombinant; tags: N-terminal GST; dsDNA, one strand shown
Sequence of ELF1 (P32519 whole entry): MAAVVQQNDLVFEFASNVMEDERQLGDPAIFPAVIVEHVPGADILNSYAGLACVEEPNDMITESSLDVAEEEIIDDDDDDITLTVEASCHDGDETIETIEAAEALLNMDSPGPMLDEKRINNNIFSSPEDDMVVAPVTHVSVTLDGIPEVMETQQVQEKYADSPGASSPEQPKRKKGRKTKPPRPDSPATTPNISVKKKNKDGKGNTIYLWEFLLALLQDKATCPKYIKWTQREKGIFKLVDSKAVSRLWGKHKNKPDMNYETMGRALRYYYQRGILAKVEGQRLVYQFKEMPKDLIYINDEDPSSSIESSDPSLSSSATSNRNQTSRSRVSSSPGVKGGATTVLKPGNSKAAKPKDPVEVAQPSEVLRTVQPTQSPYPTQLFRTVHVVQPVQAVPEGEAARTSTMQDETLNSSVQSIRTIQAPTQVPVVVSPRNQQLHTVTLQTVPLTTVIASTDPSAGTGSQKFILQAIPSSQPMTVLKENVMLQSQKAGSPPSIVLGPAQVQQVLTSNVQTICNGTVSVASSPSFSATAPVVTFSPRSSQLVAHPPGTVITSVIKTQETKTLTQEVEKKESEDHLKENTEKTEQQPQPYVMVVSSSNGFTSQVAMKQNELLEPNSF
In short: as §1

[6] = biological target: T5, EHF (Homo sapiens, UniProt Q9NZC4 1-300); details: protein: recombinant; tags: N-terminal GST; dsDNA, one strand shown
T5 sequence: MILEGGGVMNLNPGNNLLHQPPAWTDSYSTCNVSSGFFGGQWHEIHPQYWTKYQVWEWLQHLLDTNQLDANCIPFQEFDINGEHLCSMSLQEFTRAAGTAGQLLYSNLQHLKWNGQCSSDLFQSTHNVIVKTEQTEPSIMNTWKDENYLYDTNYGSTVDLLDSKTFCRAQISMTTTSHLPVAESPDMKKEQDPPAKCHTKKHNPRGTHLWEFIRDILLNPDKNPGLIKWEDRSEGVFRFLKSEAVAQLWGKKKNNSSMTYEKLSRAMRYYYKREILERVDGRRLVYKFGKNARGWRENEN
In short: as §1

[7] = biological target: SPI1 (Homo sapiens, UniProt P17947 1-270); details: protein: recombinant; tags: N-terminal GST; dsDNA, one strand shown
In short: as §1

[8] = biological target: SPIB (Homo sapiens, UniProt Q01892 1-262); details: protein: recombinant; tags: N-terminal GST; dsDNA, one strand shown
Sequence of SPIB (Q01892 whole entry): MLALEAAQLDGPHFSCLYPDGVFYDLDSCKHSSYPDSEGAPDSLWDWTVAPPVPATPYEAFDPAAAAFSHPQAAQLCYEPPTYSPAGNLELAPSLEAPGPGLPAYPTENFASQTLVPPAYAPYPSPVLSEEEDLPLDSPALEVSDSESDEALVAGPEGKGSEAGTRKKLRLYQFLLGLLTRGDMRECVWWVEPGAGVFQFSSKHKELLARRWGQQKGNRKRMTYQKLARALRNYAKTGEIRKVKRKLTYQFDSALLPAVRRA
In short: as §1

[9] = biological target: T6, ELK3 (Homo sapiens, UniProt P41970 1-407); details: protein: recombinant; tags: N-terminal GST; dsDNA, one strand shown
T6 sequence: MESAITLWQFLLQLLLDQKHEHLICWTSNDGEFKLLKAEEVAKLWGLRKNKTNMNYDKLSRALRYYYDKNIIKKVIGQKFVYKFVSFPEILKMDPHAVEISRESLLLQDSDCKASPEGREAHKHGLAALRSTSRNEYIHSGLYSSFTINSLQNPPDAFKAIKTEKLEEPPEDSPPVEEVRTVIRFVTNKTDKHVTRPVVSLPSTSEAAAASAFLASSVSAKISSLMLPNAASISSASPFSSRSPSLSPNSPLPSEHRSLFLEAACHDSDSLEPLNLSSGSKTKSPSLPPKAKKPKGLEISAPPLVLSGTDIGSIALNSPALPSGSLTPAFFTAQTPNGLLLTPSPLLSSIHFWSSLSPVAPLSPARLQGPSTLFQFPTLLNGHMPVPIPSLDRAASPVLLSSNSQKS
In short: as §1

[10] = biological target: T7, FEV (Homo sapiens, UniProt Q99581 1-238); details: protein: recombinant; tags: N-terminal GST; dsDNA, one strand shown
T7 sequence: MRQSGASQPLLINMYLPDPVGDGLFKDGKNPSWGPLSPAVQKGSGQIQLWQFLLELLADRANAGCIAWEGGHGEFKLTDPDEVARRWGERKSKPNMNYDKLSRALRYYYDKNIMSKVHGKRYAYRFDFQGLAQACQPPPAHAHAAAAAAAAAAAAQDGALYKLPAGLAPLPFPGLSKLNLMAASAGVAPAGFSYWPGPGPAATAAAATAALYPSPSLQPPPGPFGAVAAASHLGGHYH
In short: as §1

[11] = biological target: ETV5 (Homo sapiens, UniProt P41161 1-510); details: protein: recombinant; tags: N-terminal GST; dsDNA, one strand shown
Sequence of ETV5 (P41161 whole entry): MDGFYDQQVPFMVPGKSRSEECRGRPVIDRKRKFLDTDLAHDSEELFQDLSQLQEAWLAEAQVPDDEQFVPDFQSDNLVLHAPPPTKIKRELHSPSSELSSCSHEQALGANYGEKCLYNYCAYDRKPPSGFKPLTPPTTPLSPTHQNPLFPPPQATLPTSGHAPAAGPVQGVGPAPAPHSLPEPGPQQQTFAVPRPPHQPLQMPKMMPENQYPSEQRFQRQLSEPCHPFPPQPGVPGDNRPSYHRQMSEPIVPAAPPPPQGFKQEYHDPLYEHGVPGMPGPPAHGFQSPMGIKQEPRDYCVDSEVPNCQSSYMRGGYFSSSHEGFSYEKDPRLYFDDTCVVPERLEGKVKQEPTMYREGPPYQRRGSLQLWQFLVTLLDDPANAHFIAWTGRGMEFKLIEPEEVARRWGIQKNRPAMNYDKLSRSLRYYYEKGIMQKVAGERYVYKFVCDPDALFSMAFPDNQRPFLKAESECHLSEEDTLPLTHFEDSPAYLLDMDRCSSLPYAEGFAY
In short: as §1

[12] = biological target: HSF1 (Homo sapiens, UniProt Q00613 1-529); details: protein: recombinant; tags: N-terminal GST; chain copies: 3; dsDNA, one strand shown
Sequence of HSF1 (Q00613 whole entry): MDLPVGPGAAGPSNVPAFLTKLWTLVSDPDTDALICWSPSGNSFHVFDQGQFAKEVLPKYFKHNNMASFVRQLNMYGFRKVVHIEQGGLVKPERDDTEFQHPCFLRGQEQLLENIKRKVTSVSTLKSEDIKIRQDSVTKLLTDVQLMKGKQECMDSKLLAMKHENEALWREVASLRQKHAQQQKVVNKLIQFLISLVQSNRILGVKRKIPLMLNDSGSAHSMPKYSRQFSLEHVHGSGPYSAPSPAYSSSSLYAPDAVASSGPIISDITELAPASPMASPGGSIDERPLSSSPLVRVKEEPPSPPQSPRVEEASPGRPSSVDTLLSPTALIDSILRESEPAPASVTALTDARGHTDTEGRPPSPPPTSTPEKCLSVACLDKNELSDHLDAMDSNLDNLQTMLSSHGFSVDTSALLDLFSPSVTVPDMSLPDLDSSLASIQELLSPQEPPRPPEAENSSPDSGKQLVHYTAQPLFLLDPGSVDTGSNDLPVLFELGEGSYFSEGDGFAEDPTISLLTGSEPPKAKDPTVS
In short: as §1

[13] = biological target: ELF4 (Homo sapiens, UniProt Q99607 1-663); details: protein: recombinant; tags: N-terminal GST; dsDNA, one strand shown
Sequence of ELF4 (Q99607 whole entry): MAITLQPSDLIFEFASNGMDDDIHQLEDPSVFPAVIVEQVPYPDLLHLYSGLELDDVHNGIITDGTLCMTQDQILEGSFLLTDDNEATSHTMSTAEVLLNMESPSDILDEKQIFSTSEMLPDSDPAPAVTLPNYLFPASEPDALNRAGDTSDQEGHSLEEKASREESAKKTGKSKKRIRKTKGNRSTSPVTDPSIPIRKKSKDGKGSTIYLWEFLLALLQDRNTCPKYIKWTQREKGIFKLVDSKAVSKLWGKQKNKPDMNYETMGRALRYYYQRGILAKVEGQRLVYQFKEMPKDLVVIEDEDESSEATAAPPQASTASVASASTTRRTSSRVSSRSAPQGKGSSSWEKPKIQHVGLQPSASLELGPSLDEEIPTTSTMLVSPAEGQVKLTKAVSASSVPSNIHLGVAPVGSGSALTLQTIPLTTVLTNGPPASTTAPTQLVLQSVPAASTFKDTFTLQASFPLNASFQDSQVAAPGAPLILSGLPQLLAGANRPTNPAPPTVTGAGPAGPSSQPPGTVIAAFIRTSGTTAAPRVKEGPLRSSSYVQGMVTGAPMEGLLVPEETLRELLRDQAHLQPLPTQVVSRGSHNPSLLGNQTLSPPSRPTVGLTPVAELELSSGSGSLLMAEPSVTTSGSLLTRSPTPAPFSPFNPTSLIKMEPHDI
In short: as §1

[14] = biological target: T8, ELK4 (Homo sapiens, UniProt P28324-2 1-405); details: protein: recombinant; tags: N-terminal GST; dsDNA, one strand shown
T8 sequence: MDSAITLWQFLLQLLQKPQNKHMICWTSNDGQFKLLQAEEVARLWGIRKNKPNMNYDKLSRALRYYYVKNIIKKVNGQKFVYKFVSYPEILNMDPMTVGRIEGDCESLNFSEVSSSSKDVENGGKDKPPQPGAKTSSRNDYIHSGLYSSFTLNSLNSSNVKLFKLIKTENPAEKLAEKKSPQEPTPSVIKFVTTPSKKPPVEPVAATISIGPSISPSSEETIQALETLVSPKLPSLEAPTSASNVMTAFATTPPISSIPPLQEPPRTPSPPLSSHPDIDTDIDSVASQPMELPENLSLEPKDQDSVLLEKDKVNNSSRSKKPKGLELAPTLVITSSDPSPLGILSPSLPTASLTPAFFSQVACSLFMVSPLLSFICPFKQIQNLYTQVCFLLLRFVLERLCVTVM
In short: as §1

[15] = biological target: T9, ETV2 (Homo sapiens, UniProt O00321 1-342); details: protein: recombinant; tags: N-terminal GST; dsDNA, one strand shown
T9 sequence: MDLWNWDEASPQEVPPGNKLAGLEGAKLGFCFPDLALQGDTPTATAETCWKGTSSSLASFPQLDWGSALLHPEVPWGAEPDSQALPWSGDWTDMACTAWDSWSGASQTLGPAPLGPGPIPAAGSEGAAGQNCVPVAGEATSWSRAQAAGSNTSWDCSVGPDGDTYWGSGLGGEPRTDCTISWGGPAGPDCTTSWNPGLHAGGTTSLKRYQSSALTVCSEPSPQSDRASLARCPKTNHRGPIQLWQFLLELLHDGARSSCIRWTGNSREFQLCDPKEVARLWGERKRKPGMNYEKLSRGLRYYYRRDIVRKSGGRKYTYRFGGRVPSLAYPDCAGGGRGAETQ
In short: as §1

[16] = biological target: T10, ELF3 (Homo sapiens, UniProt P78545 1-371); details: protein: recombinant; tags: N-terminal GST; dsDNA, one strand shown
T10 sequence: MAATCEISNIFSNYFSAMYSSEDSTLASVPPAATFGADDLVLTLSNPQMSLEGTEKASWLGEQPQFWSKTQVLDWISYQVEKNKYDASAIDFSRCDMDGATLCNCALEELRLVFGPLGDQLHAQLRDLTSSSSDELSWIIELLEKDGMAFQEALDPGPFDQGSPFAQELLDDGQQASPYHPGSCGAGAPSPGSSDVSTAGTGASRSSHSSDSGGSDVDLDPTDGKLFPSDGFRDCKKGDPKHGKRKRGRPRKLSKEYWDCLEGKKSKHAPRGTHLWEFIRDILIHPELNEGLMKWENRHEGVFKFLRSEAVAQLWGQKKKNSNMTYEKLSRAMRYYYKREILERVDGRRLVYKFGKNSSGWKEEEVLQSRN
In short: as §1

[17] = biological target: CRX (Homo sapiens, UniProt O43186 1-299); details: protein: recombinant; tags: N-terminal GST; dsDNA, one strand shown
Sequence of CRX (O43186 whole entry): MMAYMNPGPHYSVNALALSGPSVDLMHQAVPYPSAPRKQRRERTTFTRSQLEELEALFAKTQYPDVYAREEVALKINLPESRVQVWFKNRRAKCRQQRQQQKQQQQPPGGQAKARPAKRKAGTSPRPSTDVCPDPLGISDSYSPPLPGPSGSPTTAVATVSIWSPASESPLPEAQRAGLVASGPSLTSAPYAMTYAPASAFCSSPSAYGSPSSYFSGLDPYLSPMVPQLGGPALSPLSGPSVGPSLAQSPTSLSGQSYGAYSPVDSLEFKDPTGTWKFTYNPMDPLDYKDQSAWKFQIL
In short: as §1

[18] = biological target: ETV1 (Homo sapiens, UniProt P50549 1-477); details: protein: recombinant; tags: N-terminal GST; dsDNA, one strand shown
Sequence of ETV1 (P50549 whole entry): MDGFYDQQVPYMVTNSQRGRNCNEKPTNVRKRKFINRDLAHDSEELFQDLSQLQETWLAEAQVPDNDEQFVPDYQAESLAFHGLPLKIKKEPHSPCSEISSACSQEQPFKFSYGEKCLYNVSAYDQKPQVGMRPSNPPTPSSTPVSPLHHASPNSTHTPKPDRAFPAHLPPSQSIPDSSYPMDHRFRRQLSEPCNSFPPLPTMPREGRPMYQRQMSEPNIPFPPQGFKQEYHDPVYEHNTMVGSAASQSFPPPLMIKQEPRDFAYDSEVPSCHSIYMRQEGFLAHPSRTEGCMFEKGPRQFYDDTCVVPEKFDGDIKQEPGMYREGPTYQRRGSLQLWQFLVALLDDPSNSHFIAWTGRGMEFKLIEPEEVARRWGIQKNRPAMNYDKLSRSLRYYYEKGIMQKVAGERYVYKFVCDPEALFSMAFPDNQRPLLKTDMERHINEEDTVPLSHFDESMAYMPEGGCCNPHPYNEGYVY
In short: as §1

TGCAAA
binding signal [1]: 1.13 fold enrichment (6-mer frequency, TF over GST control)
binding signal [2]: 1.11 fold enrichment (6-mer frequency, TF over GST control)
binding signal [3]: 1.07 fold enrichment (6-mer frequency, TF over GST control)
binding signal [4]: 1.14 fold enrichment (6-mer frequency, TF over GST control)
binding signal [5]: 1.19 fold enrichment (6-mer frequency, TF over GST control)
binding signal [6]: 1.16 fold enrichment (6-mer frequency, TF over GST control)
binding signal [7]: 1.14 fold enrichment (6-mer frequency, TF over GST control)
binding signal [8]: 1.12 fold enrichment (6-mer frequency, TF over GST control)
binding signal [9]: 1.14 fold enrichment (6-mer frequency, TF over GST control)
binding signal [10]: 1.12 fold enrichment (6-mer frequency, TF over GST control)
binding signal [11]: 1.09 fold enrichment (6-mer frequency, TF over GST control)
binding signal [12]: 1.06 fold enrichment (6-mer frequency, TF over GST control)
binding signal [13]: 1.13 fold enrichment (6-mer frequency, TF over GST control)
binding signal [14]: 1.14 fold enrichment (6-mer frequency, TF over GST control)
binding signal [15]: 1.08 fold enrichment (6-mer frequency, TF over GST control)
binding signal [16]: 1.2 fold enrichment (6-mer frequency, TF over GST control)
binding signal [17]: 1.01 fold enrichment (6-mer frequency, TF over GST control)
binding signal [18]: 1.14 fold enrichment (6-mer frequency, TF over GST control)
